# Tests used:
# [1] = target: T1, Aspartate--tRNA(Asp/Asn) ligase (Mycobacterium tuberculosis (strain ATCC 25618 / H37Rv)) (UniProt P9WFW3); assay: Assay for Asp RNA synthetase-1 from Mycobacterium tuberculosis; format: functional; design: scale not given: direction of the effect not stated beside the values; details: 30 µM; also: in the data most compounds retested in dose-response had high values
# T1 sequence (whole entry): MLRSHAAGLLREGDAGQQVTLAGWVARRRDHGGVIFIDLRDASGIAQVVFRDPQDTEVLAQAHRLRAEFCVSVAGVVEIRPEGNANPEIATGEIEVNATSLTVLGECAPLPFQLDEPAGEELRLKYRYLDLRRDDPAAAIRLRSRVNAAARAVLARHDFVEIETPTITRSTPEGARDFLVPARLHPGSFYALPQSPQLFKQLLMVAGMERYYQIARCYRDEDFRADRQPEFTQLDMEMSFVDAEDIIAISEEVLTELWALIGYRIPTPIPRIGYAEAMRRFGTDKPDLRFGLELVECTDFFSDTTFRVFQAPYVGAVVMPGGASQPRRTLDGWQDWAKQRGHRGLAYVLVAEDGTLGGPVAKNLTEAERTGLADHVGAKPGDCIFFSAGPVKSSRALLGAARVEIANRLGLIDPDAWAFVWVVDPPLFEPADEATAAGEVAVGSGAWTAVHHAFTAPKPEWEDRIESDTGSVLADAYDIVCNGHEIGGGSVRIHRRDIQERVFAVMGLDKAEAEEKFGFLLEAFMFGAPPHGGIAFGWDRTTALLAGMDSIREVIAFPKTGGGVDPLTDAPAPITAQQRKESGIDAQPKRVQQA
# [2] = target: Shiga toxin 2 (Escherichia coli O157:H7) (UniProt P09385+P09386); assay: E. coli 0.157:H7 Shiga Toxin SOP - stx2 screening assay; format: functional; design: scale not given: direction of the effect not stated beside the values; details: 30 µM
SMILES,Percent Effect [1] [%],Percent Effect [2] [%]
CSc1ccccc1CN1CCn2nc(CNC(C)=O)cc2C1,6.15,-66.1
COCc1cncc2c1CCN(C(=O)c1ccc(C)o1)C2,8.15,-6.15
Cc1nc(C2CCCN(C(=O)C(C)(C)n3cc(Cl)cn3)C2)no1 (stereo not drawn),-5.75,-14.3
FC(F)(F)C1CCc2nnc(CNCc3ccsc3)n2C1 (stereo not drawn),-0.0705,3.92
CC(C)c1nc(CN(C)C2CCN(CCNS(C)(=O)=O)C2)no1 (stereo not drawn),0.0463,-26.6
CCS(=O)(=O)N1CCC[C@]2(C(=O)N(C)C)CN(c3ncccn3)C[C@@H]2C1,2.53,-34.5
Cc1cnn(CC2CCCN2CCc2nc3ccccc3c(=O)[nH]2)c1 (stereo not drawn),-3.23,2.14
Cc1cc(NC(=O)NCCc2ccsc2)n(C)n1,-9.16,-21.1
O=C(c1cc(F)ccc1F)C1CCN(C(=O)c2ccccn2)CC1,-3.52,18.1
CCN(Cc1ccc2c(c1)OCO2)C(=O)c1ccc(C)[nH]c1=O,0.522,-16
CCc1c(C)nc2n(c1=O)CC(C(=O)Nc1nccs1)CS2 (stereo not drawn),-3.8,-29.4
CS(=O)(=O)NC1CCc2c(ccc(=O)n2CC2CC2)C1 (stereo not drawn),2.4,-5.71
Cc1nc(C)n(C2CCCN(C(=O)c3cnc[nH]3)C2)n1 (stereo not drawn),-5.96,9.84
Cc1cccc(C(=O)N2C[C@@H](OCc3cccnc3)[C@H]3OCCC[C@@H]32)n1,-2,-30.7
O=C(Cn1ccc2ccc(Br)cc21)NC[C@@H]1CCCN2CCCC[C@H]12,-3.66,-42.1
COC(=O)CCc1c(C)nc2cc(O)nn2c1C,-3.67,-37.6
Cc1nn(C(C)C)c(C)c1NC(=O)c1ccncc1,-0.479,-15.8
CCN1C[C@@H]2[C@@H](OC)CCN(S(=O)(=O)c3ccccc3)[C@@H]2C1,-4.66,-20.4
CC(C)n1ccnc1C1CCN(C(=O)C2COc3ccccc3O2)CC1 (stereo not drawn),-1.53,13.2
